Inconclusive results are not listed. Where a call stands in place of a potency, no number is given. More than one record can exist for a structure, and the calls need not agree. Active and inactive are the calls of the source. The call rests on the fitted dose curve; in most records, active means well fitted activation curve with a large enough effect in the repeat runs; inconclusive means weak or mixed curves; inactive means flat fitted curve, though single readings scatter. Residues, ends and D or L forms follow the SMILES beside them.
Potency means the concentration at half of the fitted maximal effect.

This experiment in a line: Caspase-3/7 induction in HepG2 cells by small molecules, qHTS assay (AID 1346978). Further: nearly all actives have a fitted effect of over 15% in size. The note with it: HepG2 caspase-3/7 activation, Caspase-Glo luminescence, 17 h; series mostly up to 92.4 µM. An outline of the steps: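 Caspase-3/7 induction was measured by Caspase-Glo 3/7 luminescence (30 min, room temperature) after a 17 hr compound exposure of wild-type HepG2 cells seeded at 2,000 per well and pre-incubated 5 hr.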
`NC(N)=O`: the Potency result is “inactive”.
With `O=C(c1ccccc1)C(O)c1ccccc1` (stereo unspecified) the entry was “inactive”.
Regarding `CCCCOC(=O)CC(CC(=O)OCCCC)(OC(C)=O)C(=O)OCCCC`, the Potency result is “inactive”.
As to `O=C(O)CCCCC(=O)O`, the Potency entry is “inactive”.
With `CCCC(O)C(CC)CO` (stereo unspecified) the entry was “inactive”.
With `COC(=O)[C@H](Cc1ccccc1)NC(=O)[C@@H](N)CC(=O)O` (H-Asp-Phe-OMe) the entry was “inactive”; with `CCOc1ccc(NC(=O)CC(C)O)cc1` (stereo unspecified), “inactive”.
As for `O=c1ccc2ccccc2o1`, the Potency result is “inactive”.
With `CC(O)C(=O)O` (stereo unspecified) the entry was “inactive”; with `CC(O)CN(CCN(CC(C)O)CC(C)O)CC(C)O` (stereo unspecified), “inactive”; with `C[C@]12C=CC(=O)C=C1CC[C@@H]1[C@@H]2[C@@H](O)C[C@@]2(C)[C@H]1CC[C@]2(O)C(=O)CO`, “inactive”.
For `CC(C)(Oc1ccc(C2CC2(Cl)Cl)cc1)C(=O)O` (stereo unspecified), the Potency entry is “inactive”.
For the compound `Oc1ccc(/C=C/c2cc(O)cc(O)c2)cc1`, the Potency result is “inactive”.
Take `O=c1cc[nH]c(=S)[nH]1`: the Potency was 30.8 µM (active) and inactive.
With `c1ccc2[nH]ccc2c1` the entry was “inactive”.
With `Cc1cc(=O)[nH]c(=S)[nH]1` the entry was “inactive”.
With `O=C(O)CCC(=O)O` the entry was “inactive”.
In the case of `CC(O)CO` (stereo unspecified), the Potency entry is “inactive”.
On to `O=C1CN(/N=C/c2ccc([N+](=O)[O-])o2)C(=O)N1`, for which the Potency entry was “inactive”.
With `O=C(O)c1cc(N=Nc2ccc(S(=O)(=O)Nc3ccccn3)cc2)ccc1O` the entry was “inactive”.
With `O=C(O)C(=O)O`, the Potency result was “inactive”.
With `Cc1cn([C@H]2C[C@H](N=[N+]=[N-])[C@@H](CO)O2)c(=O)[nH]c1=O` the entry was “inactive”.
With `O=C(c1ccccc1)c1ccccc1` the entry was “inactive”; with `CC1(C)[C@@H]2CC[C@@]1(C)C(=O)C2`, “inactive”; with `O=NO`, “inactive”.
`Nc1ccc(C(=O)O)cc1`: the Potency entry was “inactive”.
With `CC(=O)OCC(COC(C)=O)OC(C)=O` the entry was “inactive”; with `Cc1ccccc1C(OCCN(C)C)c1ccccc1` (stereo unspecified), “inactive”.
In the case of `C/C=C/c1ccc(OC)cc1`, the Potency result is “inactive”.
With `CC(C)[C@@H]1CC[C@@H](C)C[C@H]1O`, the Potency was 69.5 µM (active) and inactive.
Take `CCCC(CCC)C(=O)O`: the Potency entry was “inactive”.
With `O=C(O)c1cccnc1` the entry was “inactive”; with `NNC(=O)c1ccncc1`, “inactive”; with `CCCCCCCCCCCCCCCC(=O)O`, “inactive”.
For `CCCCC(CC)COC(=O)/C=C/c1ccc(OC)cc1` (stereo unspecified), the Potency entry is “inactive”.
With `NC(=O)c1ccccc1O` the entry was “inactive”.

The values above are taken from PubChem BioAssay (Tox21).
